About 83,000 compounds went through this panel and 20% of them were active in at least one assay; those are over-represented in the sample as a whole.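 Cell lines were cultured in 96-well plates, exposed to a single compound concentration, and assessed for percent growth 48 hours later.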 A number with no mark means an inactive call. The source made the active and inactive calls. The calls were made as follows: active = growth percent below 10; inactive = the rest.
Columns and labels:
Experiment in all cases: NCI-60 one-dose screen, 48 h (100 = growth as untreated, 0 = no growth, -100 = all killed)
HCT-15 colon = details: 10 µM unless noted
HT29 colon = details: 10 µM unless noted
SNB-75 CNS = details: 10 µM unless noted
SNB-19 CNS = details: 10 µM unless noted
U251 CNS = details: 10 µM unless noted
PC-3 prostate = details: 10 µM unless noted
SK-MEL-5 melanoma = details: 10 µM unless noted
UACC-62 melanoma = details: 10 µM unless noted
LOX IMVI melanoma = details: 10 µM unless noted
SK-MEL-28 melanoma = details: 10 µM unless noted
SK-MEL-2 melanoma = details: 10 µM unless noted
SN12C renal = details: 10 µM unless noted
ACHN renal = details: 10 µM unless noted
CAKI-1 renal = details: 10 µM
A498 renal = details: 10 µM unless noted
CCRF-CEM leukemia = details: 10 µM unless noted
MOLT-4 leukemia = details: 10 µM unless noted
UO-31 renal = details: 10 µM unless noted
TK-10 renal = details: 10 µM unless noted
EKVX NSCLC = details: 10 µM unless noted

| Structure (SMILES) | growth (HCT-15 colon) | growth (HT29 colon) | growth (SNB-75 CNS) [%] | growth (SNB-19 CNS) [%] | growth (U251 CNS) | growth (PC-3 prostate) [%] | growth (SK-MEL-5 melanoma) | growth (UACC-62 melanoma) | growth (LOX IMVI melanoma) | growth (SK-MEL-28 melanoma) | growth (SK-MEL-2 melanoma) [%] | growth (SN12C renal) | growth (ACHN renal) | growth (CAKI-1 renal) [%] | growth (A498 renal) [%] | growth (CCRF-CEM leukemia) | growth (MOLT-4 leukemia) | growth (UO-31 renal) | growth (TK-10 renal) | growth (EKVX NSCLC) [%] |
| --- | --- | --- | --- | --- | --- | --- | --- | --- | --- | --- | --- | --- | --- | --- | --- | --- | --- | --- | --- | --- |
| O=c1[nH]ccc2nc(N3CCC(O)CC3)nc(Nc3cccc(C(F)(F)F)c3)c12 | 49.9% | 71.6% | 87.1 | 98.9 | 55.2% | 30.6 | -55.9% (active) | 32% | 56.2% | 76.1% | 25.2 | 61.4% | 67.6% | 38.6 | 93.6 | 13% | 1.19% (active) |  |  |  |
| CC12CCC3C(CCC4CC(O)CCC43C)C1C/C(=C/O)C(=O)O2 (configuration not stated) | 106% | 102% | 110 | 101 | 104% | 97.8 | 92.9% | 100% | 101% | 112% | 104 | 104% |  |  | 62.7 | 92.6% | 101% | 91% | 89.4% |  |
| C=C1C(=O)O[C@H]2[C@H]1CC/C(COC(=O)c1ccc(Cl)nc1)=C\CC[C@@]1(C)O[C@@H]21 | -14.6% (active) | -6.31% (active) | 74.9 | 56 | 44.1% | 53.2 | 44.8% | -25.6% (active) | -79.3% (active) | 1.37% (active) |  | 12.9% | -20.6% (active) |  | 87.2 | -32.1% (active) | -28.6% (active) | -39% (active) | -8.78% (active) | 10.2 |
| COc1ccc(/C(=C/c2cc(OC)c(OC)c(OC)c2)[N+](=O)[O-])cc1 | -41.3% (active) | -14.2% (active) | 49.2 | 55.2 | 5.34% (active) | 35.1 | 70.7% | -7.25% (active) | -80.3% (active) | 1.77% (active) |  | 5.64% (active) | -74% (active) |  | 87.4 | -7.93% (active) | 0.326% (active) | -69.1% (active) | -1.67% (active) | 27.9 |
| c1nc(SC2=NCCN2)c2[nH]cnc2n1 | 57.8% | 35.3% | 52.7 | 103 | 79.4% | 57.5 | 79.1% | 19.1% | 6.53% (active) | 95.4% | 38.8 | 78.7% | 54.2% |  | 92.8 | 31.3% | 16% | 40.6% | 22.6% |  |
| O=C(NCCNc1nccc(-c2c(-c3cccc(O)c3)nc3sccn23)n1)Nc1cccc(C(F)(F)F)c1 | 84.7% | 38.9% | 66.2 | 89.5 | 81.6% | 26.7 | 53.5% | 29.4% | 64.5% | 48.8% | 54.4 | 70.7% | 85.1% | 90.3 | 111 | 23.1% | 59.8% | 75.2% |  |  |
| OC(COc1ccccc1Cl)CN1CCN(c2ccc(Cl)cc2)CC1 (configuration not stated) | 90.5% | 113% | 83.3 | 111 | 99.5% | 85.1 | 104% | 95.9% | 104% | 103% | 126 | 106% | 94.6% |  | 78.6 | 46% | 95.3% | 81.7% | 117% |  |
| COc1cc(C(=O)C[n+]2ccccc2)ccc1OC(C)=O | 103% | 108% | 87.6 | 98.6 | 98.9% | 89.9 | 98% | 97.1% | 101% | 107% | 102 | 98.1% | 105% | 99.3 | 78.9 | 95.9% | 98.2% | 104% |  |  |

From PubChem BioAssay (NCI)
